GLS inhibitor – glutaminase GLS (human) inhibition | O94925 | GLS enzymatic activity, qHTS titration | Potency, µM (titrated, usually from 45.5 µM), for the others: at the highest dose activity change, negative = inhibition, hits mostly inhibitors | 0.21% of 410,000 active; further: potency means the concentration at half of the fitted maximal effect; on the % scale 0 is the no-effect control and ±100 the full control effect
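Compounds were pin-transferred onto hKGA, after which L-glutamine (1 mM solution) and a detection mix of glutamate oxidase, HRP and Amplex Red were added. Initial and 30 min RT fluorescence reads were collected.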
Tb PFK inh – blocks T. brucei phosphofructokinase. O15648. T. brucei PFK, ADP-Glo luminescence. Potency, µM (top dose mostly 57.5 µM), inactives show at the top dose activity, negative = inhibition, most hits filed as inhibitors. 0.17% of 330,000 active. AID 485367;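 further: potency means the concentration at half of the fitted maximal effect; 0% = uninhibited 1x PFK enzyme wells and -100% = no-enzyme wells; nearly all actives have a fitted effect of over 60% in size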
Target sequence (O15648 whole entry, looked up): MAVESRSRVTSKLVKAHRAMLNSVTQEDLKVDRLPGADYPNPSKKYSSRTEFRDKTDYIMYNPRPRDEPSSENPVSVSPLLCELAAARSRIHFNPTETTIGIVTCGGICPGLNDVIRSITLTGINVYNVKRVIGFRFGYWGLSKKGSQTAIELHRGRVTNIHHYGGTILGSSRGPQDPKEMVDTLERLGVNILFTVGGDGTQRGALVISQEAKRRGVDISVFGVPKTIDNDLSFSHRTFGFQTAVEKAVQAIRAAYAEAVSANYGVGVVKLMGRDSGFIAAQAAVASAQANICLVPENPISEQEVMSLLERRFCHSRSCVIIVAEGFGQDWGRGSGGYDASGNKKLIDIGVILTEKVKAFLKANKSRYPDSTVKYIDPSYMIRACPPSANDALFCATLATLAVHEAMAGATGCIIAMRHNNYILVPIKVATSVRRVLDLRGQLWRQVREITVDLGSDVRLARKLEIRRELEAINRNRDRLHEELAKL
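In TEA buffer at pH 8.0 with 5 mM MgCl2, enzyme (1.25 nM) converted F6P (0.5 mM) and ATP (0.1 mM) for 45 min at room temperature. ADP product was read by luciferase luminescence.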
USP2a inh – USP2a (human) protease inhibition. USP2 core, Ub-CHOP2 coupled fluorogenic reporter, 485/531. AID 463254. Potency, µM (doses to about 38.3 µM), for inactives: at the top dose activity change, negative = inhibition, usual class: inhibitors. O75604. 0.01% of 330,000 active;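 further: potency means the concentration at half of the fitted maximal effect; plate controls were DMSO wells for no effect and full inhibition by NEM control for full effect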
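USP2 core (10nM final) preincubated 30min RT with compound in 20mM Tris-HCl pH 8.0, 2mM CaCl2, 2mM beta-mercaptoethanol, 0.05% CHAPS; 25nM Ub-CHOP2 plus 25nM reporter substrate added, fluorescence (Ex485/Em531) read after 60min.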
p53 reactivator – restores transcriptional activity of mutant p53; H1299 p53-A138V BP100-luciferase reporter, luminescence, 24 h; Potency, µM (top dose mostly 92.2 µM), for the others: at the top dose activity change, positive = activation, actives largely listed as activators; 0.063% of 320,000 active; further: potency means the concentration at half of the fitted maximal effect; % of control where 0% means no effect; nearly all actives have a fitted effect of over 45% in size
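p53-null H1299 cells stably carrying temperature-sensitive p53-A138V and a BP100-luciferase reporter were pinned with compounds (4-point, 1:5 series) and held 24 hrs at 37 deg C. Luminescence was read 10 min after detection reagent.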
GLS confirm – confirmation of human glutaminase inhibitors. 35 tested, under 10 active. shares compounds with GLS inhibitor. Potency, µM (highest dose often 46.1 µM), for inactives: at the top dose activity change, negative = inhibition, most hits filed as inhibitors. biochemical glutaminase enzyme inhibition assay. AID 624261; calls by dose curve
HRP GOx counter – inhibits HRP glutamate oxidase coupled readout, glutaminase counter-screen; shares compounds with GLS inhibitor; HRP/glutamate oxidase coupled Amplex Red fluorescence counterscreen; activity change, negative = inhibition, % at 46.1 µM; 35 tested, under 10 active; AID 624262
GLS HEK tox – counter-screen for glutaminase inhibitors: HEK-293 cytotoxicity. AID 624264. HEK-293 viability, CellTiter-Glo luminescence, 24 h. activity change, negative = cytotoxicity, % at 46.1 µM. shares compounds with GLS inhibitor. 35 tested, under 10 active
Numbers without * were called inactive; ? = inconclusive; / = not tested or not shown. An excerpt weighted towards active compounds, which were near 0.39% of everything screened. Unless noted, the call rests on the fitted dose curve; in most records, active means well fitted curve in the direction sought with a large enough effect; inconclusive means small, poorly fitted or top-dose-only effect, or another doubt; inactive means no such curve, though single readings can be large; an effect the other way counts as inactive or inconclusive.

SMILES | GLS inhibitor | Tb PFK inh | USP2a inh | p53 reactivator | GLS confirm | HRP GOx counter | GLS HEK tox
Cc1ccc(NS(=O)(=O)c2ccc(/C=C/C(=O)O)cc2)cc1Cl | 5.1% | -2.6% | 1.5% | -2.4% | / | / | /
Cc1ccc(C)c(S(=O)(=O)Nc2ccc3oc(C)c(C(=O)O)c3c2)c1 | 12.6µM* | -15.9% | 4.2% | 10.4% | ? | 6.9 | -7.2
COc1ccc(NS(=O)(=O)c2ccc3c(c2)[C@H]2C=CC[C@H]2[C@@H](c2ccc(C(=O)O)cc2)N3)cc1 | 10µM* | -7.5% | -1.5% | 1.1% | 3.26µM* | 3.7 | 1.6
CCCCCn1c(=O)[nH]c2cc(C(=O)NCc3ccc(C)cc3)ccc2c1=O | 4.2% | / | / | / | / | / | /
CC1Cc2cc(S(=O)(=O)CCC(=O)Nc3ccc(Cl)cc3F)ccc2N1C(=O)C1CC1 (stereo not given) | -2.8% | / | / | / | / | / | /
COc1ccc(NS(=O)(=O)c2cc(N)ccc2N2CCOCC2)cc1 | 32.6% | -0.6% | 2.7% | 2.8% | / | / | /
O=C(NCC(c1cccnc1)N1CCc2ccccc21)c1cccc(F)c1 (stereo not given) | 11.4% | / | / | / | / | / | /
Cc1ccc(/C=C2/Sc3ccc(C(=O)N4CCN(c5ccccn5)CC4)cc3NC2=O)cc1 | -7.7% | 0.6% | 4.4% | -1.4% | / | / | /
NNC(=O)c1cc2ccccc2cc1NS(=O)(=O)c1ccccc1 | ? | -0.4% | -1.8% | / | -9.6% | -22.6 | -9.5
COc1ccc(NS(=O)(=O)c2cc(N)ccc2N2CCCC2)cc1 | ? | 16.2% | -14.4% | 2.6% | -3.7% | ? | -12.3
COc1ccccc1NS(=O)(=O)c1ccc(O)c(NC(=S)NCC2CCCO2)c1 (stereo not given) | ? | -10.5% | -0.2% | -3.9% | 12.0% | 4.8 | 2.9
Cc1ccccc1C(=O)NNc1ncnc2c1cnn2C | 2.3% | -9.2% | 2.5% | -0.5% | / | / | /
O=C(O)c1ccc(S(=O)(=O)Nc2ccc(O)c(Sc3nc4ccccc4s3)c2)cc1 | ? | -6.0% | 3.7% | 9.6% | ? | ? | 2.4
O=C(O)/C=C/c1ccc(S(=O)(=O)Nc2ccc3[nH]c(=O)[nH]c3c2)cc1 | ? | -28.4% | 0.5% | 1.4% | 0.5% | -18.3 | 0.6
COc1ccccc1NS(=O)(=O)c1cc(NC(=O)c2cc[n+]([O-])cc2)ccc1N1CCCC1 | 11.2µM* | -17.0% | -12.1% | -1.1% | 5.1% | -3.7 | 5.7
